From PubChem BioAssay (NCATS)
Results filed as inconclusive are left out. Calls of active or inactive are those of the source. Calls come from the whole dose curve; as a rule, active = well fitted inhibition curve with a large enough effect; inconclusive = small, poorly fitted or top-dose-only effect; inactive = flat fitted curve, though single readings scatter. Where a SMILES comes first, the peptide text is derived from it. [ ]: non-standard residue; d: D form. The star is where a group is joined. AFC = O=c1cc(C(F)(F)F)c2ccc(N*)cc2o1; PhLac = O=C(O)[CH](O)Cc1ccccc1; NMeV = CN[CH](C(=O)O)C(C)C

What was measured:
CRL-7250 = normal cell line; assay: Cytotoxic Profiling of Annotated Libraries Using Quantitative High-Throughput Screening (AID 1296008); details: Five cell lines viability, CellTiter-Glo ATP luminescence, 48-72 h; max response: hits give low values; for max response: % is set by controls: 0 for no effect and ±100 for the full control effect
Outline: (§1)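 Compounds were pin-transferred onto cells and incubated 48 or 72 hr at 37 degree Celsius, 95% humidity. CellTiter-Glo was added, plates sat 10 min at room temperature, then ATP-coupled luminescence was imaged as the viability read-out.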

HEK293 = assay: as above; details: Five cell lines viability, CellTiter-Glo ATP luminescence, 48-72 h; max response: hits give low values
Outline: as §1

HaCat = assay: as above; details: Five cell lines viability, CellTiter-Glo ATP luminescence, 48-72 h; max response: hits give low values
Outline: as §1

KB-3-1 = assay: as above; details: Five cell lines viability, CellTiter-Glo ATP luminescence, 48-72 h; max response: hits give low values
Outline: as §1

NIH3T3 = assay: as above; details: Five cell lines viability, CellTiter-Glo ATP luminescence, 48-72 h; max response: hits give low values
Outline: as §1

HEK293T = assay: qHTS assay to identify novel small-molecules to repurpose for Merkel cell carcinoma treatment (AID 1296009); details: MCC and control cell lines, CellTiter-Glo viability, 72 h; series mostly up to 44.8 µM
Outline: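 qHTS format: cells treated with library compounds in DMSO across 8 (NPC) or 11 (MIPE) concentrations. Readout after 72 hr at 37 degree celsius was CellTiter-Glo luminescence.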
Note: nearly all actives have a fitted effect of over 60% in size.

CC(=O)O[C@@H]1[C@@H](OC(=O)/C=C/c2ccccc2)[C@H](C)O[C@@H](O[C@H]2[C@@H]3C=CO[C@@H](O[C@@H]4O[C@H](CO)[C@@H](O)[C@H](O)[C@H]4O)[C@@H]3[C@@]3(CO)O[C@@H]23)[C@@H]1OC(C)=O
inactive: max response (CRL-7250) -9.67% | outcome (HEK293) | max response (HaCat) -6.34% | max response (KB-3-1) 5.32% | outcome (NIH3T3) | Potency (HEK293T)

C=CC1(C)CC(OC(=O)C(=C)C(O)COC(C)=O)C(C(=C)C(=O)OC)C(O)C1C(=C)CO (stereo not given)
inactive: outcome (CRL-7250) | outcome (HEK293) | max response (HaCat) -1.47% | max response (KB-3-1) 1.8% | max response (NIH3T3) 0.638% | Potency (HEK293T)

CCC(=O)N[C@@H]1Cc2ccccc2[C@H](c2ccccc2)C1
inactive: outcome (CRL-7250) | outcome (HEK293) | max response (HaCat) 0.895% | outcome (KB-3-1) | outcome (NIH3T3) | Potency (HEK293T)

CC(C)CC(=O)OC[C@H]1O[C@@](COC(=O)CC(C)C)(O[C@H]2O[C@H](CO)[C@@H](O)[C@H](O)[C@H]2OC(=O)CC(C)C)[C@@H](OC(=O)CC(C)C)[C@@H]1O
inactive: outcome (CRL-7250) | outcome (HEK293) | max response (HaCat) -5.25% | max response (KB-3-1) 6.03% | max response (NIH3T3) 0.671% | Potency (HEK293T)

CC1(C)CCCC2(C)C(CO)C3CCC2C31 (stereo not given)
inactive: max response (CRL-7250) -0.786% | outcome (HEK293) | max response (HaCat) 0.929% | outcome (KB-3-1) | outcome (NIH3T3) | Potency (HEK293T)

CC(C)C(C(=O)N1CCCC1C(=O)O)N(C)C(=O)C(O)Cc1ccccc1 (stereo not given) (H-[PhLac]-[NMeV]-Pro-OH; configuration not given here)
inactive: outcome (CRL-7250) | outcome (HEK293) | max response (HaCat) -7.13% | outcome (KB-3-1) | max response (NIH3T3) -4.85% | Potency (HEK293T)

COc1cc(/C=C/C(=O)O[C@H]2[C@H](OC(=O)/C=C/c3cc(OC)c(O)c(OC)c3)O[C@H](CO[C@@H]3O[C@H](CO)[C@@H](O)[C@H](O)[C@H]3O)[C@@H](O)[C@@H]2O)ccc1O
inactive: outcome (CRL-7250) | outcome (HEK293) | max response (HaCat) -26% | max response (KB-3-1) 7.55% | max response (NIH3T3) -14.9% | Potency (HEK293T)

CC1CCC2(C(=O)OC3OC(COC4OC(CO)C(O)C(O)C4O)C(O)C(O)C3O)CCC3(C)C(=CCC4C5(C)CCC(O)C(C)(C(=O)O)C5CCC43C)C2C1(C)O (stereo not given)
inactive: outcome (CRL-7250) | outcome (HEK293) | max response (HaCat) -9.13% | max response (KB-3-1) 0.532% | outcome (NIH3T3) | outcome (HEK293T) inactive [at 9.27 µM]

N#CCc1ccc(O)cc1O[C@@H]1O[C@H](CO)[C@@H](O)[C@H](O)[C@H]1O
inactive: outcome (CRL-7250) | outcome (HEK293) | max response (HaCat) -21.9% | max response (KB-3-1) -0.902% | outcome (NIH3T3) | Potency (HEK293T)

CC[C@H](/C=C/[C@@H](C)[C@H]1CC[C@H]2[C@@H]3CC=C4C[C@@H](O)CC[C@]4(C)[C@H]3CC[C@]12C)C(C)C
inactive: max response (CRL-7250) -4.85% | outcome (HEK293) | max response (HaCat) 0.322% | outcome (KB-3-1) | outcome (NIH3T3) | outcome (HEK293T) inactive [at 4.96 µM]

CC1=CC(=O)C2C(C)(C)CC(O)CC2(C)C1CO (stereo not given)
inactive: max response (CRL-7250) -38.7% | outcome (HEK293) | max response (HaCat) -3.16% | outcome (KB-3-1) | max response (NIH3T3) 2.39% | Potency (HEK293T)

CC1CCC(=O)CC(O)C(O)CC(=O)O1 (stereo not given)
inactive: max response (CRL-7250) -5.97% | outcome (HEK293) | max response (HaCat) 4.62% | max response (KB-3-1) 5.19% | outcome (NIH3T3) | Potency (HEK293T)

COc1cc(/C=C/C(=O)OC(C)(C)C(OC2OC(CO)C(O)C(O)C2O)C(=O)OCc2ccc(OC3OC(CO)C(O)C(O)C3O)cc2)ccc1O (stereo not given)
inactive: max response (CRL-7250) -9.61% | outcome (HEK293) | max response (HaCat) 3.1% | max response (KB-3-1) 5.7% | outcome (NIH3T3) | Potency (HEK293T)

COC(=O)[C@]12C(=O)C(C)=C(O)[C@@]1(C)C(C)=CC1[C@@]34CC[C@@H](OC(C)=O)C(C)(C)C3[C@H](C[C@]12C)OC4=O (stereo not given in full)
inactive: max response (CRL-7250) 4.87% | outcome (HEK293) | max response (HaCat) -9.29% | max response (KB-3-1) 1.77% | max response (NIH3T3) 4.25% | Potency (HEK293T)

Cn1c(=O)c2nc(/C=C/c3cccc(Cl)c3)n(C)c2n(C)c1=O
inactive: outcome (CRL-7250) | outcome (HEK293) | max response (HaCat) -5.76% | outcome (KB-3-1) | max response (NIH3T3) -2.68% | Potency (HEK293T)

c1ccc(Cc2ncc3c(n2)CCNCC3)cc1
inactive: max response (CRL-7250) -2.57% | outcome (HEK293) | max response (HaCat) -4.11% | max response (KB-3-1) 0.381% | outcome (NIH3T3) | Potency (HEK293T)

CC(=O)O[C@@]1(C)C[C@@H](O)[C@]2(O)C=CO[C@@H](O[C@@H]3O[C@H](CO)[C@@H](O)[C@H](O)[C@H]3O)[C@@H]21
inactive: max response (CRL-7250) -0.355% | outcome (HEK293) | max response (HaCat) 3.46% | outcome (KB-3-1) | outcome (NIH3T3) | Potency (HEK293T)

COC1CC(OC2CCC3(C)C(=CCC4C3CCC3(C)C(C(C)O)CCC43O)C2)OC(C)C1OC1OC(C)C(OC2OC(COC3OC(COC4OC(CO)C(O)C(O)C4O)C(O)C(O)C3O)C(O)C(O)C2O)C(OC)C1O (stereo not given)
inactive: max response (CRL-7250) -10.5% | outcome (HEK293) | max response (HaCat) -1.65% | outcome (KB-3-1) | outcome (NIH3T3) | outcome (HEK293T) inactive [at 9.27 µM]

C[C@H]1[C@H](C)CC[C@]2(C(=O)O)CC[C@]3(C(=O)O)C(=CCC4[C@@]5(C)CC[C@H](O[C@@H]6O[C@H](C)[C@@H](O)[C@H](O)[C@H]6O)C(C)(C)C5CC[C@]43C)[C@H]12 (stereo not given in full)
inactive: max response (CRL-7250) -5.62% | outcome (HEK293) | max response (HaCat) 2.99% | max response (KB-3-1) 1.93% | outcome (NIH3T3) | Potency (HEK293T)

CC1(C)CC[C@]2(C(=O)O)CC[C@]3(C)C(=CCC4[C@@]5(C)C[C@@H](O)[C@H](O)C(C)(C)C5CC[C@]43C)[C@@H]2[C@@H]1O (stereo not given in full)
inactive: max response (CRL-7250) -1.48% | outcome (HEK293) | max response (HaCat) -22.1% | max response (KB-3-1) 0.492% | max response (NIH3T3) -12.3% | Potency (HEK293T)

CC1(C)CC2C3=CCC4C5(C)CCC(OC6OC(CO)C(O)C(OC7OC(CO)C(O)C(OC8OC(CO)C(O)C(OC9OC(COC%10OC(CO)C(O)C(O)C%10O)C(O)C(O)C9O)C8O)C7O)C6O)C(C)(C)C5CCC4(C)C3(C)CCC2(C(=O)O)CC1O (stereo not given)
inactive: outcome (CRL-7250) | outcome (HEK293) | max response (HaCat) -4.22% | max response (KB-3-1) -7.8% | max response (NIH3T3) 2.99% | outcome (HEK293T) inactive [at 9.27 µM]

CN1C(=O)N[C@@H](Cc2c[nH]c3c(Cl)cccc23)C1=O
inactive: max response (CRL-7250) -3.21% | outcome (HEK293) | max response (HaCat) -0.267% | max response (KB-3-1) -1.43% | outcome (NIH3T3) | Potency (HEK293T)

CC(=O)N[C@@H](CC(C)C)C(=O)N[C@@H](CCC(=O)O)C(=O)N[C@@H](CCC(=O)O)C(=O)N[C@@H](CC(=O)O)C(=O)Nc1ccc2c(C(F)(F)F)cc(=O)oc2c1 (Ac-LEED-{AFC})
inactive: max response (CRL-7250) -4.37% | outcome (HEK293) | max response (HaCat) -31% | max response (KB-3-1) 0.179% | max response (NIH3T3) 1.1% | Potency (HEK293T)

CC(C(=O)O)C1CCC2(C)C3C(=O)C=C4C(CCC(=O)C4(C)C)C3(C)CCC12C (stereo not given)
inactive: max response (CRL-7250) 0.281% | outcome (HEK293) | max response (HaCat) -2.22% | outcome (KB-3-1) | outcome (NIH3T3) | Potency (HEK293T)

C[C@@H]1C[C@H](O)/C=C/[C@H](O)[C@@H](O)CC(=O)O1
inactive: max response (CRL-7250) 2.61% | outcome (HEK293) | max response (HaCat) 3.57% | outcome (KB-3-1) | outcome (NIH3T3) | Potency (HEK293T)
